In ChEMBL document CHEMBL3988442, “University of Dundee, Small-Polar-MMV Screening Library” (2021):
Among all 67,000 compounds or so, about 300 (0.45%) showed an effect of 50% or more. For the sample, strong results were picked, then their nearest neighbours and some compounds at random.

target: Polyketide synthase Pks13 (Mycobacterium tuberculosis (strain ATCC 25618 / H37Rv)) (UniProt I6X8D2); assay: Mycobacterium tuberculosis Polyketide synthase 13 Thioesterase (PKS13); type: functional; design: scale not given: in the data most compounds retested in dose-response had high values; conditions: 30 µM
Sequence (I6X8D2 whole entry): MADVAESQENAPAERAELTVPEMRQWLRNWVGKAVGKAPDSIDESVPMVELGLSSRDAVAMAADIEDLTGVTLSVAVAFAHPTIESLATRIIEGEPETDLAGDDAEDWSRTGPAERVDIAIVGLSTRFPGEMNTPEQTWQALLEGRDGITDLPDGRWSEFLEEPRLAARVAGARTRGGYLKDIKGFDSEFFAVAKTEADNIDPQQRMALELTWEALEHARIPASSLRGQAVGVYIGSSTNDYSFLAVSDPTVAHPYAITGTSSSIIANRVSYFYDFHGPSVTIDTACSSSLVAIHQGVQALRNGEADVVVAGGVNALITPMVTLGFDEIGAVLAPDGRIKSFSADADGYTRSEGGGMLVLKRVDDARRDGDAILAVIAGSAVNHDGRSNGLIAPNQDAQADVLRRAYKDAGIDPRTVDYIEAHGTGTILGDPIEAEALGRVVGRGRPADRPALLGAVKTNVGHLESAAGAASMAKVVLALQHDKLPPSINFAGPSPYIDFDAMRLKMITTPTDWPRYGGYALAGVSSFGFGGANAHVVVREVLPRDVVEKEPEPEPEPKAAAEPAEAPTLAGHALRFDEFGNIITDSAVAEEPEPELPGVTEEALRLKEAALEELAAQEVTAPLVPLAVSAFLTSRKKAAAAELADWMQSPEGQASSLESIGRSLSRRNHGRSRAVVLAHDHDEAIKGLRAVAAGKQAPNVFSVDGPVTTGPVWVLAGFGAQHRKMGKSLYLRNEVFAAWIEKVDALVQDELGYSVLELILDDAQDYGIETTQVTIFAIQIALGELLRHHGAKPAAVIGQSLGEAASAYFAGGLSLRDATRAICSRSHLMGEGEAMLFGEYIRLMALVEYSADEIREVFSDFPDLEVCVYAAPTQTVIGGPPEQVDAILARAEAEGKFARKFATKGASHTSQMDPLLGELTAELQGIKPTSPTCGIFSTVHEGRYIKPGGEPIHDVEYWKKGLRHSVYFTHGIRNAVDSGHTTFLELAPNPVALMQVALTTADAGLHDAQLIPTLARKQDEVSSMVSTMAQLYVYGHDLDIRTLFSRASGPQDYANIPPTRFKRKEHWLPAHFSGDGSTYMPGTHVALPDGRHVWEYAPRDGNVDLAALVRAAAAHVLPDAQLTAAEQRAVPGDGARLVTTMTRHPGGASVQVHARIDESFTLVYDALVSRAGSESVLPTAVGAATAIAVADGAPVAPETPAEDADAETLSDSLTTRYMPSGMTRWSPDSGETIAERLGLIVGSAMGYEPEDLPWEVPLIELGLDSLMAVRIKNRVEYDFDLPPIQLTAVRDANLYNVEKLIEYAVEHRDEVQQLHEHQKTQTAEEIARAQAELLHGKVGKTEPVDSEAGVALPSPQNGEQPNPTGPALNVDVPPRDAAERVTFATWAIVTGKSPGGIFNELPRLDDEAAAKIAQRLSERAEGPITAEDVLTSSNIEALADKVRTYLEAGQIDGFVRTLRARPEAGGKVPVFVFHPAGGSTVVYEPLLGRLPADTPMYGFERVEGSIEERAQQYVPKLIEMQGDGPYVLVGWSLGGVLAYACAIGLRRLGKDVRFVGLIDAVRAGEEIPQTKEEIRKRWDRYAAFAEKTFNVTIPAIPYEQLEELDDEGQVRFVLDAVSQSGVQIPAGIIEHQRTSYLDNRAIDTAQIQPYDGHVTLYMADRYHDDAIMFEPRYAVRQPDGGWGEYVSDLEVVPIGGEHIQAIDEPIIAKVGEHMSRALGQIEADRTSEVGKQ

Row | Compound | Percent Effect [%]
1 | COc1cc(N2C[C@@H]3COC[C@]3(COCc3ccncc3)C2)ncn1 | -5.91
2 | Cn1nc(-c2ccccc2)cc1[C@H]1CN2CC[C@H]1C[C@@H]2CNS(C)(=O)=O | -32.5
3 | O=C([C@H]1C[C@H]2OCC[C@H]2N(C(=O)c2ccccn2)C1)N1CCCCO1 | -25.9
4 | O=S(=O)(c1ccccc1)N1C[C@@H]2CCCCN(Cc3cccs3)[C@@H]2C1 | -1.03
5 | Cc1cc(C)n(CCN(C)c2ccc(-c3nc(C4CC4)no3)cn2)n1 | 0.156
6 | CC(C)N1Cc2cccc(NCC(=O)N(C)C)c2C1 | -31.9
7 | COc1ccc(-c2cc(C[C@@H]3C[C@H](N(C)C)C3(C)C)no2)cc1 | 53.8
8 | CC(C)CN1C[C@@H]2C(=O)N(C)C3(CCN(C(=O)C(C)C)CC3)[C@@H]2C1 | -25.7
9 | Fc1cnc(N2CCO[C@H]3CN(CC4CCCCC4)C[C@H]32)nc1 | -51
10 | O=C(OCC1CCCN(C(=O)c2ccccc2)C1)c1cscn1 (stereo not drawn) | 10.2
11 | CCCc1ccc(CN2CCN(C(=O)CC(C)C)[C@@H]3CS(=O)(=O)C[C@@H]32)o1 | -12.9
12 | CCNc1ncc(C(=O)N2CCc3c(nc(C)nc3N(C)C)C2)cn1 | 50.1
13 | CO[C@@H]1CCN(S(=O)(=O)N(C)C)[C@@H]2CN(Cc3ccncc3)C[C@@H]21 | -11
14 | O=S(=O)(c1c(N2CCCCC2)ccc2nonc12)N1CCCCC1 | 51.7
15 | N#Cc1cc(C#N)c(SCC(=O)Nc2ccc(F)cc2)nc1N | 65.2
16 | N#Cc1c(N2CCN(CC3CCOC3)CC2)nc2ccccn12 (stereo not drawn) | 5.84
17 | CCC[C@H]1CN(S(C)(=O)=O)C[C@@H]1NC(=O)c1ccc(COC)cc1 | 125
18 | C/C(NC(=O)c1ccco1)=C1/C(=O)C[C@@H]2[C@H]1C2(C)C | 0.624
19 | Cc1ncc2c(n1)CN(CC1CCCCO1)CC2 (stereo not drawn) | -13.3
20 | Cc1nc(CN2C[C@@H]3CN(C(=O)c4ccco4)C[C@@H]3C2=O)cs1 | -4.47
21 | O=C(O)C1c2nc[nH]c2CCN1Cc1ccccc1-c1ccccc1 (stereo not drawn) | 62.3
22 | COc1ccc(-c2ccnc3nc(N4CCCCC4)[nH]c(=O)c23)cc1 | 75
23 | CNC(=O)c1cc2c(nc1NCC1CC1)CCN(c1ccncn1)CC2 | -246

Row | Compound | Percent Effect [%]
24 | CCCN1C(=O)[C@@H]2[C@@H](CCN2C(=O)COC)N(Cc2cccs2)C1=O | 26.9
25 | Cc1cccc(CN2C[C@@H]3COC[C@]3(CNC(=O)N3CCCC3)C2)n1 | -7.01
26 | Cc1ccc(CN2C[C@@H]3[C@@H](C(=O)NCC(C)C)CCS(=O)(=O)[C@@H]3C2)cc1 | -36.5
27 | O=C(c1cnccn1)N1CCN2C[C@H](Oc3cccnc3)C[C@H]2C1 | -12.6
28 | Cc1ncsc1CN1C[C@H](C(=O)NCC2CC2)[C@@H]2CCO[C@@H]2C1 | -19.8
29 | COc1ncc(-c2cc(-c3ccn(C)c3)nc(N)c2C#N)cn1 | 9.8
30 | CC(=O)c1cccc(NS(=O)(=O)c2cc(C)c(C(=O)O)s2)c1 | 11.7
31 | Cc1noc([C@@H]2CC[C@@H]3[C@@H](CCN3S(=O)(=O)c3cccnc3)O2)n1 | 4.22
32 | O=C(c1ccccc1F)N1CC[C@@H]2CN(c3ncccn3)CCO[C@@H]2C1 | 12
33 | COCCNc1nc2c(c(NCCc3cccs3)n1)CCNCC2 | -17.6
34 | Cc1ccc(N2CC[C@@H]3CN(Cc4cc[nH]n4)C[C@@H]3C2)nn1 | 3.96
35 | CN(C[C@@H]1CCC[C@@H]2CN(c3ncccn3)C[C@@H]21)C1CC1 | 75.8
36 | CC(=O)N1CCC(NC(=O)c2cc(Cl)ccc2O)CC1 | 95.8
37 | O=C(c1ccccc1)N1C[C@@H]2CC[C@H](C1)N(C(=O)CN1CCOCC1)C2 | -38.5
38 | COc1ccc(CN2C[C@@H]3OCC(=O)N(Cc4nccn4C)[C@@H]3C2)cc1 | -29.9
39 | Cc1ccc(C(=O)NC(C)CN2CCCC2=O)c(=O)[nH]1 (stereo not drawn) | -2.59
40 | CN(CC1CCCCC1)C(=O)c1ccc(-n2ncc(C#N)c2N)cc1 | 52.7
41 | CCOc1cc(C(=O)n2cccn2)cc(OCC)c1OCC | 21.5
42 | O=C(NC1CC1)[C@H]1C[C@H]2OCC[C@H]2N(Cc2cccnc2)C1 | 1.16
43 | CCCNCc1cc2c(C)cc(C)cc2n2c(=O)n(C)nc12 | 33.4
44 | CN(CC(N)=O)C(=O)c1cnc(-c2ccc(Cl)s2)s1 | -171
45 | CCN1CCN(C(=O)c2cnc3c(cnn3C3CCCC3)c2)CC1 | 2.83
46 | Cc1ccc(S(=O)(=O)n2ccn(C(=O)CC(C)C)c2=O)cc1 | 10.8

Row | Compound | Percent Effect [%]
47 | Cc1csc([C@H]2C[C@@H]3CCN(C(=O)c4cnccn4)C[C@H]3O2)n1 | -30.8
48 | COc1cc2nc(NCc3cc(C)on3)nc(N)c2cc1OC | 78.9
49 | c1ccc2c(c1)C(NC1CCCC1)CC21CCNCC1 (stereo not drawn) | -6.43
50 | CSCc1ccc(N2CCC(C(O)Cc3ccccc3)CC2)nc1 (stereo not drawn) | 101
51 | CC(=O)N1N=C(c2ccco2)OC1C(=O)NCCc1ccc(O)cc1 (stereo not drawn) | 8.81
52 | CCOc1cc(F)ccc1NS(=O)(=O)c1cc(C)c(C(=O)O)s1 | 4.81
53 | CC(=O)NC1CCCN(C(=O)NCc2ccc(-c3ccn[nH]3)cc2)C1 (stereo not drawn) | -5.89
54 | O=C(C1CCC1)N1CCO[C@H]2[C@H](OCCCn3cccn3)CC[C@@H]21 | -40.4
55 | Cc1nc2c(Nc3ccc(C#N)cc3)nc(N)nc2n1C | 18.1
56 | CCc1ccc(CN2C[C@H](OC)[C@H]3COC[C@H]32)o1 | -5.96
57 | COCCN1C[C@@H]2CN(c3ncc(F)cn3)C[C@@H]2C1=O | -5
58 | CCCOC(=O)N1CCc2cccc(S(=O)(=O)N3CCOCC3)c2C1 | -4.05
59 | O=c1c(-c2ccnc(N3CCC[C@H]3CO)n2)cnc2sccn12 | 47.6
60 | O=c1[nH]c(NC2CCCC2)nc2nccc(-c3cccs3)c12 | 72.5
61 | O=C(NC1CCC1)[C@H]1C[C@@H]2CN(C(=O)Nc3ccc(F)cc3)C[C@H]1O2 | 5.75
62 | CC1(C)Cc2ccccc2-c2nc(NCCO)[nH]c(=O)c21 | 88.1
63 | O=C(NCc1ccco1)[C@H]1C[C@H]2OCC[C@H]2N(S(=O)(=O)C2CC2)C1 | -7.99
64 | Cc1ccoc1C(=O)N1CC[C@@H]2CN(C3CCOCC3)CCO[C@@H]2C1 | -13.2
65 | O=C1[C@@H]2CN(c3ncc(Cl)cc3F)C[C@]2(C(=O)O)CN1CC1CC1 | 5.43
66 | O=C(O)CSc1nccc(-c2ccc3c(c2)OCO3)n1 | 51.8
67 | Cc1cnc(N2CCC(c3ccncc3)CC2)nc1-c1ccnn1C | -33.3
68 | Cc1cnc(N2CCC(c3ccccc3)CC2)nc1-c1ccnn1C | -31.6
69 | O=C1O[C@@H]2CN(C3CCOCC3)C[C@@H]2N1CCCc1ccc(F)cc1 | 1.75

Row | Compound | Percent Effect [%]
70 | COc1cccc(CN2CCC3(CC2)CCN(c2ncc(C)cn2)C3)c1 | -24.2
71 | CC(C)N1CCO[C@H]2CN(Cc3cc[nH]n3)C[C@H]21 | -16.1
72 | CCCN1CCN(Cc2cccc(OC(C)C)c2)[C@H]2CS(=O)(=O)C[C@H]21 | -8.54
73 | COCc1nc(C(=O)OCC2CCN(c3ccccc3)C2)cs1 (stereo not drawn) | 58.1
74 | CC(NC(=O)N1CCC(CC(N)=O)CC1)c1csc2ccccc12 (stereo not drawn) | -11.9
75 | Cc1csc(CNc2cnc3c(c2)c(C)nn3C)n1 | 54.4
76 | Cc1nc2c(cc1C(=O)O)CCN(CC1CC1)CC2 | -19.8
77 | O=C(O)c1cn(-c2ccccn2)c(=O)c2ccccc12 | 57
78 | Fc1ccccc1Cc1noc(CN2CC[C@@H]3CCCC[C@H]3C2)n1 | -29.1
79 | CN(C)c1cnn(Cc2nc3ccccc3n2C)c(=O)c1 | -19.4
80 | COCCN(C)C[C@@H]1CCC[C@@H]2CN(c3ncccn3)C[C@@H]21 | -50.6
81 | Cn1ccc(C(=O)NC2CCN(c3ncccn3)CC2)cc1=O | 71.3
82 | Cc1cc(Cn2c(=O)c3c(C(F)(F)F)cc(C)nc3n2C)on1 | 3.92
83 | CS(=O)(=O)N1CCO[C@@H]2CN(C(=O)C3CCOC3)CC[C@@H]2C1 (stereo partly drawn) | -9.9
84 | NC(=O)COc1ccc(CN2CC[C@@]3(O)CCCC[C@H]3C2)cc1Cl | -1.23
85 | COc1ccccc1-c1nc(C(=O)N(C)C)n2ccncc12 | 11.7
86 | Cc1nc(-c2ccc(Cl)s2)sc1C(=O)NCCS(N)(=O)=O | 54
87 | CN(C)CCN1CCC(CNCc2c[nH]nc2C(C)(C)C)CC1 | -14.5
88 | CC(C)CN1CCN(Cc2nc3c(s2)CCCC3)[C@H]2CS(=O)(=O)C[C@H]21 | 3.91
89 | Cc1ccccc1CN1C[C@@H]2OCC(=O)N(CC(N)=O)[C@@H]2C1 | -35.3
90 | O=C(O)c1csc(S(=O)(=O)Nc2cccc(OCC(F)(F)F)c2)c1 | 50
91 | Cc1ccoc1C(=O)N1C[C@@H]2[C@@H](C1)OCC(=O)N2Cc1cccnc1 | -9.46
92 | CN(C)C(=O)CN1C[C@@H]2CC[C@H](C1)N(Cc1ccccc1OCCO)C2 | -4.8

Row | Compound | Percent Effect [%]
93 | Cc1cc(C)c2cc(CNC(C)C)c3nn(C)c(=O)n3c2c1 | 52.3
94 | Cc1cc(CN(C)C(=O)c2ccc(C(F)(F)F)nc2)no1 | -4.93
95 | CN(C)C[C@@H]1CN(C(=O)c2cc(F)ccc2F)C[C@@H]1CO | -27.8
96 | Cn1ncc2c1C(COCC1CC1)CN(Cc1cccnc1)C2 (stereo not drawn) | -43.6
97 | O=C([C@H]1COC[C@H]2CN(C3CCOCC3)C[C@H]21)N1CCCO1 | -30.7
98 | CC(=O)N1C[C@H](NC(=O)c2cscn2)[C@@H]2OCCC[C@@H]21 | -14.1
99 | COc1cccc(N2CCN(C(=O)C(O)c3ccccc3Cl)CC2=O)c1 (stereo not drawn) | 55.5
100 | CSc1ccc2cc(CN(C)CCCN(C)C)c(=O)[nH]c2c1 | 6.22
101 | O=C(c1ccccc1)N1C[C@@H]2CC[C@H](C1)N(S(=O)(=O)c1cccnc1)C2 | -34.5
102 | COCCN1CC(=O)N2CC[C@@H](O)C[C@H]2C1=O | 7.83
103 | CC/C=C(\C)CN1CCC(CNC(=O)c2ccnc(N)c2)C1 (stereo not drawn) | -25.3
104 | CC(C)(C)c1ncc(CNc2ccccc2SCCC(N)=O)s1 | 4.25
105 | CO[C@H]1CC[C@H]2[C@H]1OCCN2C(=O)c1ccc(C)nc1 | -32.1
106 | CC1CCc2nc(O)c(C(=O)NCCCN3CCN(C)CC3)cc2C1 (stereo not drawn) | 82.6
107 | COc1ccc(NC(C)C(=O)N2CCN(c3ncccn3)CC2)cn1 (stereo not drawn) | 4.94
108 | CN(C)c1ccc(C(=O)N2CCN(CC(C)(C)O)CC2)nn1 | -26.8
109 | O=C(NCCCO)c1cc(-c2cc[nH]n2)n2ccccc12 | 48.6
110 | COc1cc2nc(NCc3scnc3C)nc(N)c2cc1OC | 12.1
111 | COc1ccc(C2(C(=O)N3CC[C@@]4(O)CCNC[C@H]4C3)CCCC2)cc1 | -3.94
112 | O=S(=O)(NC[C@H]1C[C@@H]2CCN1C[C@@H]2CN1CCCC1)c1ccc(Cl)cc1 | 2.53
113 | Cc1ccc(CN2CC[C@H]3O[C@@H](C(=O)N4CCCO4)CC[C@H]32)s1 | -20.3
